From PubChem BioAssay (NCATS)
Records with an inconclusive call do not appear. The source made the active and inactive calls. Unless noted, the call rests on the fitted dose curve; in most records, active means well fitted curve in the direction sought with a large enough effect; inconclusive means small, poorly fitted or top-dose-only effect, or another doubt; inactive means no such curve, though single readings can be large; an effect the other way counts as inactive or inconclusive.

Tests used:
[1] = qHTS drug screen for cell cycle checkpoint inhibitors in PARPi-resistant BRCA-mutant ovarian cancer cell lines. (AID 1963452; calls by dose curve; further: potency means the concentration at half of the fitted maximal effect); conditions: PEO1/OlaR viability, CellTiter-Glo luminescence, 96 h; for Z-AUC: stronger effect = lower value
Summary of the method: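 PEO1, PEO4 and PEO1/OlaR ovarian cancer cells, 600 per well, exposed 96 h at 37C to a dilution series. Viability read by CellTiter-Glo luminescence, normalized to DMSO and empty wells; activity summarized as Z-AUC.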

[2] = qHTS profiling for inhibitors of Plasmodium falciparum proliferation (AID 504749); further: potency means the concentration at half of the fitted maximal effect;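 on activity, negative = inhibition: 0% = DMSO vehicle and full inhibition = artemisinin control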; on all read-outs here: nearly all actives have a fitted effect of over 60% in size; conditions: P. falciparum in erythrocytes, SYBR Green DNA, 72 h; for activity, negative = inhibition: at 28.7 µM (top of the series)
Summary of the method: (§1)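 In a 72 h erythrocytic culture (37 C, humidified, 5% CO2) at 2.5% hematocrit and 0.3% starting parasitemia, compounds were tested; SYBR Green I in detergent lysis buffer stained parasite DNA overnight.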

3D7 = experiment: as above; conditions: P. falciparum in erythrocytes, SYBR Green DNA, 72 h; series mostly up to 28.7 µM
Summary of the method: as §1

7G8 = experiment: as above; conditions: P. falciparum in erythrocytes, SYBR Green DNA, 72 h; series mostly up to 28.7 µM
Summary of the method: as §1

AA1029 = experiment: as above; conditions: P. falciparum in erythrocytes, SYBR Green DNA, 72 h; series mostly up to 28.7 µM
Summary of the method: as §1

AS120 = experiment: as above; conditions: P. falciparum in erythrocytes, SYBR Green DNA, 72 h; series mostly up to 28.7 µM
Summary of the method: as §1

ATS189 = experiment: as above; conditions: P. falciparum in erythrocytes, SYBR Green DNA, 72 h; series mostly up to 28.7 µM
Summary of the method: as §1

ATS95 = experiment: as above; conditions: P. falciparum in erythrocytes, SYBR Green DNA, 72 h; series mostly up to 28.7 µM
Summary of the method: as §1

C2A = experiment: as above; conditions: P. falciparum in erythrocytes, SYBR Green DNA, 72 h; series mostly up to 28.7 µM
Summary of the method: as §1

CP185 = experiment: as above; conditions: P. falciparum in erythrocytes, SYBR Green DNA, 72 h; series mostly up to 28.7 µM
Summary of the method: as §1

CP191 = experiment: as above; conditions: P. falciparum in erythrocytes, SYBR Green DNA, 72 h; series mostly up to 28.7 µM
Summary of the method: as §1

CP192 = experiment: as above; conditions: P. falciparum in erythrocytes, SYBR Green DNA, 72 h; series mostly up to 28.7 µM
Summary of the method: as §1

CP194 = experiment: as above; conditions: P. falciparum in erythrocytes, SYBR Green DNA, 72 h; series mostly up to 28.7 µM
Summary of the method: as §1

[3] = KB-3-1 P-gp reporter qHTS against the NCATS DSHEA and TCM libraries (AID 1919975); further: 0% is about no effect
Summary of the method: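 Parental KB-3-1 cells, 500 cells/well, in DMEM with 10% FBS, exposed 72 h at 37 C to compounds in concentration-response. Viability read by CellTiter-Glo luminescence after 30 min at room temperature.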

[4] = biological target: Cytochrome P450 1A2 (Homo sapiens) (UniProt P05177); experiment: qHTS for inhibitors of CYPIA2 against the NCATS DSHEA and TCM libraries (AID 1919976); further: on the % scale 0 is the no-effect control and ±100 the full control effect
Summary of the method: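 Luminescence read-out: pro-luciferin converted to D-luciferin by CYP1A2, detected with P450-Glo reagent after 30 min RT. Enzyme plus substrate got compounds for 15 min RT; NADPH regeneration solution (final 1x) started a 30-45 min reaction, light-protected.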

[5] = qHTS Counterscreen for compound interference against the NCATS DSHEA and TCM libraries (AID 1919978); conditions: firefly luciferase detection reagent interference, luminescence;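 further: compounds preincubated with 1 µM D-luciferin or buffer before detection reagent; % of control where 0% means no effect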
Summary of the method: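 Firefly luciferase detection reagent was added after compounds (19.5 nM–39.8 uM final) had been incubated 15 min at room temperature with 1 uM D-luciferin or with 100 mM phosphate buffer alone. Luminescence was read after 30 min at room temperature.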

[6] = Dual reporter qHTS for agonist of Pregnane X Receptor (hPXR) against the NCATS DSHEA and TCM libraries: Fluorescence readout (AID 1920058); further: 0% is about no effect
Summary of the method: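 Fluorescence read-out for cell viability: CellTiter-Fluor, 1 h at 37 °C, Ex/Em 405/540 nm. This followed ~24 h treatment of hPXR-Luc HepG2 cells with substances in agonist mode.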

[7] = biological target: Nuclear receptor subfamily 1 group I member 2 (Homo sapiens) (UniProt O75469); experiment: Dual reporter qHTS for agonist of Pregnane X Receptor (hPXR) against the NCATS DSHEA and TCM libraries: Luminescence readout (AID 1920059); further: 0% is about no effect
Summary of the method: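 Luminescent PXR reporter read (ONE-Glo) after a CellTiter-Fluor viability read, following 24 h, 37C treatment of HepG2 cells stably carrying hPXR-Luc.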

[8] = biological target: Nuclear receptor subfamily 1 group I member 2 (Homo sapiens) (UniProt O75469); experiment: Dual reporter qHTS for antagonist of Pregnane X Receptor (hPXR) against the NCATS DSHEA and TCM libraries: Luminescence Readout (AID 1920060);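 further: HepG2 cells carrying hPXR luciferase reporter stimulated with rifampicin at 2 µM; 0% is about no effect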
Summary of the method: (§2)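 In antagonist mode, 2 uM rifampicin was added to hPXR-Luc HepG2 cells alongside test substances, incubated 24 h at 37 C; luminescence gave reporter activity, and CellTiter-Fluor fluorescence (405/540 nm) gave viability.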

[9] = Dual reporter qHTS for antagonist of Pregnane X Receptor (hPXR) against the NCATS DSHEA and TCM libraries: Fluorescence Readout (AID 1920061); further: 0% is about no effect
Summary of the method: as §2

[10] = measured here: PEO1 parental Z-AUC

Nuclear receptor subfamily 1 group I member 2 (Homo sapiens), sequence (O75469 whole entry, looked up): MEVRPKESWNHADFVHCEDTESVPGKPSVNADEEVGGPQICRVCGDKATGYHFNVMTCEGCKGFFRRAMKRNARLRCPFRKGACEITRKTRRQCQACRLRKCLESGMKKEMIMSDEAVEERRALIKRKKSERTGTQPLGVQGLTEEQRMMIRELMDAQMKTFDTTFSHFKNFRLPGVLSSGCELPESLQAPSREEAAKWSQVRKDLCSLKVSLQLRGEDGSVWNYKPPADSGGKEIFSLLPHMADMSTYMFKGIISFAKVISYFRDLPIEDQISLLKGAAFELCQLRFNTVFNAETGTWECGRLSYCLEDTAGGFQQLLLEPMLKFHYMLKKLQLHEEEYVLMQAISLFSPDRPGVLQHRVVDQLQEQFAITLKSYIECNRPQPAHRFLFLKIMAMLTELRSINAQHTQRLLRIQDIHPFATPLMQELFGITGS
Cytochrome P450 1A2 (Homo sapiens), sequence (P05177 whole entry, looked up): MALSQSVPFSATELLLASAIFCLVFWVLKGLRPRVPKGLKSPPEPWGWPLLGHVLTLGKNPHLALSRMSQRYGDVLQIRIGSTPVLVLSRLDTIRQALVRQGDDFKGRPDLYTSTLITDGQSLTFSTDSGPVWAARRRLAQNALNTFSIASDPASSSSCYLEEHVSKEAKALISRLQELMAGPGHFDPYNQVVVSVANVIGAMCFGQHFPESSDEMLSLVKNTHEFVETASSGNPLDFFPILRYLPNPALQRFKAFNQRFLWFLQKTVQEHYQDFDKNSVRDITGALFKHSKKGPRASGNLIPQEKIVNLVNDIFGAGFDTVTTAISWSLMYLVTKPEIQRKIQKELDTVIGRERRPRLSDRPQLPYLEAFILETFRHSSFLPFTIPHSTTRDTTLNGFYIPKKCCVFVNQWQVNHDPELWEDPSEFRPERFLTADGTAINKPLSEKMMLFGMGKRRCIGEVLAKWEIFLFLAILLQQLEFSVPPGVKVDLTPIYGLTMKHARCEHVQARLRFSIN

COC(=O)[C@@H]1CC2=CC(=O)CC[C@]2(C)[C@@]23O[C@@H]2C[C@@]2(C)[C@@H](CC[C@@]24CCC(=O)O4)[C@H]13
inactive: Z-AUC [1] -0.162 | activity, negative = inhibition ([2]; parasite line A) 8.39% | activity, negative = inhibition ([2]; parasite line B) 17.6% | Potency (3D7) | Potency (7G8) | Potency (AA1029) | Potency (AS120) | Potency (ATS189) | Potency (ATS95) | Potency (C2A) | Potency (CP185) | Potency (CP191) | Potency (CP192) | Potency (CP194)
0.317: Z-AUC ([1]; measured here: PEO4 Z-AUC)
-0.149: Z-AUC [1, 10]

Cc1cc2c(cc1CC(=O)c1sccc1S(=O)(=O)Nc1onc(C)c1Cl)OCO2
0.661: Z-AUC ([1]; measured here: PEO4 Z-AUC)
inactive: Z-AUC [1] 0.64
0.98: Z-AUC [1, 10]

CC(=O)OCC(=O)[C@@]12OC(C)(C)O[C@@H]1C[C@H]1[C@@H]3C[C@H](F)C4=CC(=O)C=C[C@]4(C)[C@@]3(F)[C@@H](O)C[C@@]12C
-0.783: Z-AUC ([1]; measured here: PEO4 Z-AUC)
0.136: Z-AUC [1, 10]
inactive: Z-AUC [1] -0.667

CN(C)CC/C=C1/c2ccccc2COc2ccc(CC(=O)O)cc21
inactive: Z-AUC [1] -0.218
-0.471: Z-AUC ([1]; measured here: PEO4 Z-AUC)
0.35: Z-AUC [1, 10]

COc1cc2c(cc1O)CC[C@@H]1[C@@H]2CC[C@]2(C)[C@@H](O)CC[C@@H]12
inactive: Z-AUC [1] 0.212
-0.545: Z-AUC [1, 10]
-0.454: Z-AUC ([1]; measured here: PEO4 Z-AUC)

C/C=C/c1ccc(OC)cc1
inactive: outcome [3] | outcome [4] | max response [5] -1.84% | outcome [6] | outcome [7] | outcome [8] | outcome [9]

COc1cccc2c1C(=O)c1c(O)c3c(c(O)c1C2=O)C[C@@](O)(C(C)=O)C[C@@H]3O[C@H]1C[C@H](N)[C@H](O)[C@H](C)O1
-2.1: Z-AUC [1, 10]
active: Potency [1] 0.174 µM | Potency ([2]; parasite line A) 3.55 µM | Potency ([2]; parasite line B) 7.08 µM | Potency (3D7) 2 µM | Potency (7G8) 1.26 µM | Potency (AA1029) 4.47 µM | Potency (AS120) 3.98 µM | Potency (ATS189) 8.91 µM | Potency (ATS95) 4.47 µM | Potency (C2A) 3.16 µM | Potency (CP185) 4.47 µM | Potency (CP191) 3.16 µM | Potency (CP192) 6.01 µM | Potency (CP194) 7.57 µM
-2.06: Z-AUC ([1]; measured here: PEO4 Z-AUC)

COc1c(C)c2c(c(O)c1C/C=C(\C)CCC(=O)O)C(=O)OC2
-0.0213: Z-AUC [1, 10]
-0.309: Z-AUC ([1]; measured here: PEO4 Z-AUC)
active: Potency ([2]; parasite line A) 3.16 µM | Potency ([2]; parasite line B) 3.55 µM | Potency (3D7) 3.55 µM | Potency (7G8) 2.51 µM | Potency (AA1029) 2.51 µM | Potency (AS120) 3.16 µM | Potency (ATS189) 2.51 µM | Potency (ATS95) 3.16 µM | Potency (C2A) 2.82 µM | Potency (CP185) 3.16 µM | Potency (CP191) 2.82 µM | Potency (CP194) 4.55 µM
inactive: Z-AUC [1] -0.522

CC1(C)O[C@@H]2C[C@H]3[C@@H]4C[C@H](F)C5=CC(=O)C=C[C@]5(C)[C@H]4[C@@H](O)C[C@]3(C)[C@]2(C(=O)CO)O1
inactive: Z-AUC [1] 0.212
0.487: Z-AUC ([1]; measured here: PEO4 Z-AUC)
1.77: Z-AUC [1, 10]

CN(C)/N=N/c1nc[nH]c1C(N)=O
inactive: activity, negative = inhibition ([2]; parasite line A) 8.05% | activity, negative = inhibition ([2]; parasite line B) 1.17% | Potency (3D7) | Potency (7G8) | Potency (AA1029) | Potency (AS120) | Potency (ATS189) | Potency (ATS95) | Potency (C2A) | Potency (CP185) | Potency (CP191) | Potency (CP192) | Potency (CP194)

NC(=O)C(=O)N/N=C/c1ccc([N+](=O)[O-])o1
inactive: activity, negative = inhibition ([2]; parasite line A) -26.1% | activity, negative = inhibition ([2]; parasite line B) -11.4% | Potency (3D7) | Potency (7G8) | Potency (AA1029) | Potency (AS120) | Potency (ATS189) | Potency (ATS95) | Potency (C2A) | Potency (CP185) | Potency (CP191)
